The results in this text go back to PubChem BioAssay.

One assay deals with Albumin (Bos taurus) (UniProt P02769). Put plainly: bovine serum albumin binders on microarray, profiling panel, artefact control for SMM control protein annotation, biochemical, small-molecule microarray, Alexa647 label, 635/667 nm fluorescence (AID 1118).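 Note: score merges 667 nm emission intensity and signal-to-noise per printed compound spot.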 Particulars: BSA-A647 binding, fluorescence 635 nm, higher = more signal.
Assay [1] can be described thus: small-molecule microarray binders of probe aXIP, primary screen, biochemical, NeuroSMM set, 635/667 nm fluorescence (AID 1119).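 Note: probe is the protein aXip251-270 applied at 1 µg/mL to compound-printed slides; binding of probe to printed compounds measured as 667 nm fluorescence plus signal to noise.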 Particulars: higher = more signal, called active from +8 up or from −8 down.
Assay [2] in a line: small-molecule binders of probe aNOTCH3, primary screen, biochemical, small-molecule microarray, 635/667 nm fluorescence (AID 1120).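 Note: probe is a biotin-tagged antibody raised against NOTCH3 rather than NOTCH3 protein; score merges spot fluorescence near 667 nm with spot signal to noise.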 Particulars: higher = more signal.
Assay [3] in a line: small-molecule binders of probe aNOTCH2, primary screen, biochemical, small-molecule microarray, 635/667 nm fluorescence (AID 1121).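 Note: score merges feature fluorescence read at 667 nm with its signal to noise.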 The following applies: higher = more signal.
The target in assay [4] is Carbonic anhydrase 2 (Homo sapiens) (UniProt P00918). As to the kind of experiment: CAII small-molecule binders, profiling panel, biochemical, small-molecule microarray, Alexa647-labelled CAII (AID 1122). Particulars: CAII-A647 binding fluorescence, higher = more signal.
Assay [5] is described as follows: COS7 lysate on small-molecule microarray, probe aHis, 635 nm (AID 1123).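 Note: z-score combines 667nm fluorescence intensity with signal-to-noise per printed compound spot.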 The following applies: COS7 cell lysate, fluorescence, higher = more signal.
The nature of assay [6]: compound binding in COS7 lysate, probe aLAP1, primary screen, cell lysate, small-molecule microarray (AID 1124).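 Note: lysate comes from COS7 cells expressing LAP1 and is applied at 0.3 µg/mL; score merges spot fluorescence near 667 nm with signal-to-noise over triplicate slides.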 Particulars: probe aLAP1, fluorescence, higher = more signal.
Another assay relates to Sam68 (KHDRBS1). Put plainly: Sam68 small-molecule binders, primary screen, biochemical, small-molecule microarray, 635 nm fluorescence (AID 1125).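 Note: score merges 667 nm channel intensity with signal to noise over triplicate slides.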 Particulars: small-molecule microarray binding, higher = more signal.
Assay [7] concerns Chordin-like protein 2 (CHRDL2). Put plainly: CHRDL2 small-molecule binders, primary screen, biochemical, small-molecule microarray, 635 nm fluorescence (AID 1126).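 Note: printed compound slides probed with Chrdl2 protein at 4 µg/mL for 1 h at 4 C; score merges 667 nm emission intensity with signal to noise over three replicate slides.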 Particulars: small-molecule microarray binding, fluorescence 635 nm; higher = more signal.
Assay [8] has as its target Concanavalin-A (Canavalia ensiformis) (UniProt P02866). Put plainly: ConA small-molecule binders, primary screen, artefact control for SMM control protein annotation, biochemical, small-molecule microarray, Alexa647 label, 635 nm (AID 1127).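 Note: z combines 667 nm emission intensity with signal-to-noise across three replicate slides.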 The following applies: ConA-A647 binding fluorescence, higher = more signal.
A short description of assay [9]: anti-His antibody binders, primary screen, artefact control for SMM control protein annotation, biochemical, small-molecule microarray, 635 nm fluorescence (AID 1128).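 Note: score merges feature fluorescence with signal-to-noise for each printed compound spot.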 Particulars: anti-His Alexa647 antibody binding, higher = more signal.
The subject of assay [10] is Human papillomavirus type 1a E7 protein (residues 1-88). As to the kind of experiment: HPV1a E7 small-molecule binders, primary screen, biochemical, small-molecule microarray, residues 1-88, 635 nm (AID 1129). Particulars: small-molecule microarray binding, fluorescence 635 nm; higher = more signal.
The target of assay [11] is Focal adhesion kinase 1 (Homo sapiens) (UniProt Q05397). Put plainly: small-molecule microarray binders of FAK, primary screen, biochemical, 635/667 nm fluorescence, BSA, DTT (AID 1130).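 Note: composite of spot emission at 667 nm and signal to noise over triplicate slides.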 Particulars: PTK2 binding, 635 nm fluorescence, higher = more signal.
Focal adhesion kinase 1 (Homo sapiens), sequence (Q05397 whole entry, looked up): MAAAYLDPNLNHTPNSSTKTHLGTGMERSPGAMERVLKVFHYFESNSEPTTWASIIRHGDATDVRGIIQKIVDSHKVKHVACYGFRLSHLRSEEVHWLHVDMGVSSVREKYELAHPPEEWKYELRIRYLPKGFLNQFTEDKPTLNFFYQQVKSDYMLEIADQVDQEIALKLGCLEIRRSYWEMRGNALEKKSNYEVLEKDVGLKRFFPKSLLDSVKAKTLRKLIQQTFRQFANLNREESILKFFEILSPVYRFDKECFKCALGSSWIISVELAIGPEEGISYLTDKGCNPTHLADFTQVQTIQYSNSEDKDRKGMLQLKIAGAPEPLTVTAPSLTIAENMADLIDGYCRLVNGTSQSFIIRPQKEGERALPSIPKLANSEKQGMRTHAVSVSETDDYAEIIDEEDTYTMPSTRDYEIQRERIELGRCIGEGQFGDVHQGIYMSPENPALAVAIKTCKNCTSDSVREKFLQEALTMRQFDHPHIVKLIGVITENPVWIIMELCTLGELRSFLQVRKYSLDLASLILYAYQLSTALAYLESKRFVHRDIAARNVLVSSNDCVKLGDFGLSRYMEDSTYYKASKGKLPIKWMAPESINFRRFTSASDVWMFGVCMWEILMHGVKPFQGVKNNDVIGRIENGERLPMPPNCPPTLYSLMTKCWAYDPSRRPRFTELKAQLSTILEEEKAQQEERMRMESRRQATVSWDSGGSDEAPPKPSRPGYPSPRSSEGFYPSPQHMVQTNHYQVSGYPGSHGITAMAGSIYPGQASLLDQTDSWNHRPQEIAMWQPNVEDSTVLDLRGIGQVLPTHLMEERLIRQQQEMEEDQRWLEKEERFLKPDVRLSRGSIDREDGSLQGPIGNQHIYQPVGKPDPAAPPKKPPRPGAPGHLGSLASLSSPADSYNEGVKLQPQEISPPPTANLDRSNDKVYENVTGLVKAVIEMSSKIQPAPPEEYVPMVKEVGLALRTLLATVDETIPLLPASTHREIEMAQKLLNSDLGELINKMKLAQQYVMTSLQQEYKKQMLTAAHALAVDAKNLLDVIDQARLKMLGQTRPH
The test system of assay [12] is Fibrinogen (Alexa647-labelled). As to the kind of experiment: fibrinogen binders on compound microarrays, profiling panel, artefact control for SMM control-protein annotation, biochemical, small-molecule microarray, 635/667 nm fluorescence (AID 1131).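 Note: z-score merges 667 nm fluorescence with per-spot signal-to-noise over triplicate slides.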 The following applies: fibrinogen-A647 binding fluorescence, higher = more signal.
In assay [13] the target is Follistatin (Homo sapiens) (UniProt P19883). Put plainly: follistatin binders on small-molecule microarrays, primary screen, biochemical, small-molecule microarray, 635/667 nm fluorescence (AID 1132). The following applies: FST binding, 635 nm fluorescence, higher = more signal.
Follistatin (Homo sapiens), sequence (P19883 whole entry, looked up): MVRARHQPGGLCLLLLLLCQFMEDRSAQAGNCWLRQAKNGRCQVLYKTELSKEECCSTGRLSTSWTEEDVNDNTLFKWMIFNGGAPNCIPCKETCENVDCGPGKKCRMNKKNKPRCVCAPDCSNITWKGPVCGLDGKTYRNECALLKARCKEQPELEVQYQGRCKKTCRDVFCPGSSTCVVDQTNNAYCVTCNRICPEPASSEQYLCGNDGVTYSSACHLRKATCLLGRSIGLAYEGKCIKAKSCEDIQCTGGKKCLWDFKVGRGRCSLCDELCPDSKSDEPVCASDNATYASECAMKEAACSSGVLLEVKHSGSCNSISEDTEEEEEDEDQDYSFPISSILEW
The target of assay [14] is Fibroblast growth factor 2 (Homo sapiens) (UniProt P09038). As to the kind of experiment: FGF2 binders on small-molecule microarrays, primary screen, biochemical, small-molecule microarray, 635/667 nm fluorescence (AID 1133). The following applies: small-molecule microarray binding, FGF2, fluorescence 635/667; higher = more signal.
Fibroblast growth factor 2 (Homo sapiens), sequence (P09038 whole entry, looked up): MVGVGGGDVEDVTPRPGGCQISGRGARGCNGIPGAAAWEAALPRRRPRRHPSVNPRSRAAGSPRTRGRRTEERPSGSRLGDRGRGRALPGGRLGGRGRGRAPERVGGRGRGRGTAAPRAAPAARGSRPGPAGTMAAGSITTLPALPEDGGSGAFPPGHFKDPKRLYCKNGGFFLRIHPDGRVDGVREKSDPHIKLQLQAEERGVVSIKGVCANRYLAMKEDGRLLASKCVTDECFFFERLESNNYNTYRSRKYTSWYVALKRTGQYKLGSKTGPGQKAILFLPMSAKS
Assay [15] can be described thus: mitochondrial membrane potential change in A549 cells, profiling panel, cell-based, JC-1 fluorescence, basal, 24 h, 100 nL (AID 1138).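 Note: A549 lung adenocarcinoma cells under basal conditions with no added stimulus; test concentration not given here.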 Particulars: higher = more signal.
The subject of another assay is Lefty1. As to the kind of experiment: Lefty1 binders on small-molecule microarrays, primary screen, biochemical, small-molecule microarray, 635/667 nm fluorescence (AID 1139). The following applies: small-molecule microarray binding, fluorescence 635/667; higher = more signal.
The subject of assay [16] is wheat germ agglutinin (Triticum aestivum), Alexa647-labelled. Put plainly: wheat germ agglutinin binders on compound microarrays, profiling panel, artefact control for SMM control-protein annotation, biochemical, small-molecule microarray, 635/667 nm fluorescence (AID 1140).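 Note: score merges 667 nm feature emission with signal to noise over triplicate slides.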 Particulars: WGA-A647 binding, 635 nm fluorescence, higher = more signal.
For assay [17], the target named is Luciferin 4-monooxygenase (Photinus pyralis) (UniProt P08659). As to the kind of experiment: firefly luciferase enzyme inhibitors, primary screen, biochemical, luminescence, purified enzyme, 2006 set (AID 1141).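 Note: cell-free assay with purified firefly luciferase at 100 ng per well in PBS; test concentration not given here.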 Particulars: SteadyGlo luminescence, 30 min, higher = more signal, called active from +8 up or from −8 down.
Luciferin 4-monooxygenase (Photinus pyralis), sequence (P08659 whole entry, looked up): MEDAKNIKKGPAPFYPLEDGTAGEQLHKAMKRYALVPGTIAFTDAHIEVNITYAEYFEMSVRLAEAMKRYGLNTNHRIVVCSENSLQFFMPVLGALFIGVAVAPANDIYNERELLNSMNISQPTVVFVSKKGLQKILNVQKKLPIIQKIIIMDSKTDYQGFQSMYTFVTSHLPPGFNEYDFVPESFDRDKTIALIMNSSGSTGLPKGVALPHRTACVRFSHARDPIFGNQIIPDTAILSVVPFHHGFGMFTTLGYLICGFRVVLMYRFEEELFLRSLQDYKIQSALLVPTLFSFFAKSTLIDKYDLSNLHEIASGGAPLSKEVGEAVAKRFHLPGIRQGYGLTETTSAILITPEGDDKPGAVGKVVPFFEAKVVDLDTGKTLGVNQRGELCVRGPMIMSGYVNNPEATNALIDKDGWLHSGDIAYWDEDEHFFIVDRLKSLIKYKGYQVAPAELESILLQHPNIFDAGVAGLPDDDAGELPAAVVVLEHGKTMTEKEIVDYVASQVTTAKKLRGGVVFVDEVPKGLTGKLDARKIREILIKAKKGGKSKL

Structures are written as SMILES. Activity calls are given as the source filed them.

Concanavalin-A (Canavalia ensiformis), sequence (P02866 whole entry, looked up): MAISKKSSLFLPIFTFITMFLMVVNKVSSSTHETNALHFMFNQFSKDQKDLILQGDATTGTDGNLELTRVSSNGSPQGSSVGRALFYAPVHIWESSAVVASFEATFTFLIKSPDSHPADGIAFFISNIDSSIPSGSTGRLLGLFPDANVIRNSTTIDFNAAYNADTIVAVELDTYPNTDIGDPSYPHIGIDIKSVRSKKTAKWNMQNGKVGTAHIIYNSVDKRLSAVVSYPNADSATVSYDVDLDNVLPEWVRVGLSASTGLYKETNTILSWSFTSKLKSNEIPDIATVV
Albumin (Bos taurus), sequence (P02769 whole entry, looked up): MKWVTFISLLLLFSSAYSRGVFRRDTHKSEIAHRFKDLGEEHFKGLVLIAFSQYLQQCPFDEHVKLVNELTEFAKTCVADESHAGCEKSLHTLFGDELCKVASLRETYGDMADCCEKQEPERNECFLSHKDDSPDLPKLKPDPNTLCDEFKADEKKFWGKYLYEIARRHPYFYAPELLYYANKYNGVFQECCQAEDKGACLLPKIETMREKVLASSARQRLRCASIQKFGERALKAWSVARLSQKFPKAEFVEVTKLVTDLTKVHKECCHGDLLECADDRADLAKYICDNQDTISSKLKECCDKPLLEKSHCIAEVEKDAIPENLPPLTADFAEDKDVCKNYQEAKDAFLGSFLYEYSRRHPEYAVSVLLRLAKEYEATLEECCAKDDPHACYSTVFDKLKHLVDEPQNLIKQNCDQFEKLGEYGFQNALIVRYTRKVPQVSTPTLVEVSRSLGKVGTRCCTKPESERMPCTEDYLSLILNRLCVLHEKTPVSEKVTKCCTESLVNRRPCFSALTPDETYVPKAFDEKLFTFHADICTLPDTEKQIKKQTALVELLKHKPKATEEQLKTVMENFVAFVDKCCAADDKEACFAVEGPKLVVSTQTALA

Consider `C=C(CC1([C@@H](NP(=O)(c2ccccc2)c2ccccc2)[C@H]2C[C@@H]2CCCC)CC1)c1ccccc1`, for which the composite z-score was 0.844 with Albumin (Bos taurus); 0.335 in assay [2]; 0.17 in assay [3]; 0.252 in [4]; 2.67 in assay [5]; -0.293 in [6]. Further, the composite z-score with Sam68 (KHDRBS1) is 1.14; in assay [7] it was -0.874; in [8] it was 0.546; in [9], 0.767; in assay [10], 1.19; in [11], 0.0976. The composite z-score was 0.746 in assay [12]; 0.132 in assay [13]; 0.0962 in [14]; -0.415 in the assay on Lefty1; 0.729 in [16]. Besides, in [1], the composite Z-score was 0.121 (inactive). The z-score was -0.0757 in assay [15] and 2.82 (inactive) in [17].

Regarding `CC(C)C(CO)N1C(=O)[C@@H]2C3C(=O)OCCC/C=C\[C@H]3OC23C=CCN(CCN2CCOCC2)C(=O)[C@@H]13` (stereo not given in full), the composite z-score with Albumin (Bos taurus) is 0.692; in assay [2], -0.21; in assay [3] it was -0.0928; in assay [4] it was 0.463; in assay [5], -0.301; in [6], 0.395. The composite z-score with Sam68 (KHDRBS1) is -0.362; in [7] it was -0.254; in [8], -0.724; in assay [9], -0.92; in assay [10], -1.54; in [11], -0.0582. Besides, the composite z-score was -0.0904 in [12]; 0.113 in assay [13]; 0.164 in assay [14]; 0.579 in the assay with Lefty1; -1.24 in [16]. In assay [1], the composite Z-score was -0.298 (inactive). Besides, the z-score in [15] is -0.835; in [17] it was -0.519 (inactive).

Turning to `COC(=O)[C@@]1(Cc2ccc(OC)cc2)[C@H]2c3cc(C(=O)N(C)C)n(Cc4ccc(S(C)(=O)=O)cc4)c3C[C@H]2CN1C(=O)c1ccccc1`, the composite z-score in the assay with Albumin (Bos taurus) was 0.49; in assay [2], 0.697; in [3] it was -0.168; in assay [4] it was 0.725; in [5], 2.72; in assay [6], 0.969. The composite z-score with Sam68 (KHDRBS1) was 0.549; in [7], -0.948; in [8], -1.06; in assay [9], 1.84; in assay [10] it was 1.26; in assay [11], 1.07. Also, the composite z-score in assay [12] was 0.849; in [13], 1.11; in assay [14], -0.56; in the assay with Lefty1 it was 0.0038; in assay [16] it was 1.23. The composite Z-score in assay [1] was -0.357 (inactive). Moreover, the z-score in assay [15] was 0.956; in assay [17], 1.75 (inactive).

For the molecule `O=C1c2ccccc2[C@](Cc2ccccc2I)(C(=O)NCCN2CCOCC2)[C@H](c2ccc(CO)cc2)N1Cc1ccccc1Cl`, the composite z-score with Albumin (Bos taurus) was 0.517; in assay [2], 0.223; in assay [3] it was 0.385; in assay [4], 0.652; in assay [5] it was 1.82; in [6], 0.754. The composite z-score is 1.31 in the assay on Sam68 (KHDRBS1); 0.202 in assay [7]; 1.17 in assay [8]; 2.09 in assay [9]; 1.16 in assay [10]; 0.0936 in [11]. Also, the composite z-score worked out at 0.929 in [12]; 1 in assay [13]; 1.23 in assay [14]; 0.526 in the assay on Lefty1; 1.08 in [16]. The composite Z-score in [1] was 0.322 (inactive). Also, the values for the z-score in assay [15] and in [17] were 1.87 and -0.593 (inactive), respectively.

Regarding `CO[C@H]1O[C@H](CO)[C@@H](OC(=O)Nc2ccccc2)[C@H](OC(=O)Nc2ccccc2)[C@@H]1OC(=O)Nc1ccccc1`, the composite z-score was 0.809 with Albumin (Bos taurus); 0.289 in [2]; -0.0847 in assay [3]; 0.824 in [4]; 1.29 in assay [5]; 0.947 in assay [6]. Besides, the composite z-score worked out at 1.3 in the assay with Sam68 (KHDRBS1); 0.136 in assay [7]; 1.12 in [8]; 0.865 in assay [9]; 1.25 in assay [10]; 0.806 in [11]. Further, the composite z-score in assay [12] is 1.01; in [13] it was 1.3; in [14], 0.412; in the assay on Lefty1, 0.464; in assay [16], 0.833. For the same molecule, the composite Z-score in [1] is -0.0073 (inactive). Besides, the z-score was -0.115 in assay [15] and 0.713 (inactive) in assay [17].

With `C=CCOC(=O)[C@H]1[C@@H]2C(=O)O[C@@H](c3ccccc3)[C@@H](c3ccccc3)N2[C@@H](c2ccc(OCCOC(=O)[C@H]3C[C@H]4C(=O)N[C@@H](CCCCN(C)C)C(=O)N4[C@H]3c3ccc(O)cc3)cc2)[C@]12C(=O)Nc1ccc(I)cc12`, the composite z-score is 0.412 with Albumin (Bos taurus); 0.282 in [2]; -0.0028 in [3]; 0.493 in assay [4]; 1.45 in assay [5]; 0.651 in [6]. Moreover, the composite z-score came to 1.31 in the assay with Sam68 (KHDRBS1); 1.18 in assay [7]; 1.15 in [8]; 2.49 in [9]; 1.23 in [10]; 0.739 in assay [11]. Moreover, the composite z-score in assay [12] was 0.991; in [13], 1.34; in assay [14], 1.64; in the assay with Lefty1 it was 1.59; in assay [16] it was 0.784. Besides, the composite Z-score in assay [1] is 0.432 (inactive). In addition, the z-score in assay [15] is -0.665; in assay [17] it was 0.69 (inactive).

`COC(=O)[C@@]1(Cc2ccc(OC)cc2)[C@H]2c3cc(C(=O)N4CCCC4)n(CCN4CNCC4=O)c3C[C@H]2CN1C(=O)c1ccccc1`: the composite z-score worked out at 1.1 in the assay with Albumin (Bos taurus); 1.49 in assay [2]; 0.967 in [3]; 0.57 in assay [4]; 1.79 in assay [5]; 0.104 in assay [6]. In addition, the composite z-score in the assay with Sam68 (KHDRBS1) is -0.764; in assay [7], -0.316; in [8] it was -0.234; in assay [9] it was 3.25; in assay [10] it was 1.16; in assay [11], 1.06. Also, the composite z-score in assay [12] was 0.326; in assay [13], -1.02; in [14] it was -0.48; with Lefty1, -0.899; in assay [16], 0.949. The composite Z-score in assay [1] was 0.413 (inactive). In addition, the z-score is -0.0456 in assay [15] and -0.119 (inactive) in [17].

Take `O=C1N(Cc2ccccc2)c2ccccc2[C@@H]2OC(c3ccc(OCCCO)cc3)=N[C@]12CCS(=O)(=O)c1ccccc1`: the composite z-score with Albumin (Bos taurus) is 0.272; in [2], 0.147; in [3], -0.0079; in assay [4], 0.626; in assay [5], 2.52; in assay [6], -0.276. For the same molecule, the composite z-score in the assay on Sam68 (KHDRBS1) is 0.895; in assay [7], 0.0187; in assay [8] it was 1.14; in [9] it was 0.218; in assay [10], 1.2; in assay [11] it was 0.564. Moreover, the composite z-score was 0.92 in assay [12]; 1.15 in [13]; 0.311 in assay [14]; 0.0829 in the assay with Lefty1; 1.19 in [16]. For the same molecule, the composite Z-score in assay [1] is 1.29 (inactive). Besides, the z-score was -0.311 in assay [15] and -1.45 (inactive) in [17].

As to `O=C1NC(=O)C2C1C=CC(C(O)c1cccs1)N2Nc1ccc(Cl)cc1Cl` (stereo not given), the composite z-score was 0.165 in the assay with Albumin (Bos taurus); 0.267 in assay [2]; 0.181 in assay [3]; 0.723 in assay [4]; 1.03 in assay [5]; 0.293 in assay [6]. The composite z-score in the assay with Sam68 (KHDRBS1) is -0.374; in assay [7], -0.352; in assay [8] it was -0.376; in assay [9], 0.541; in assay [10], -0.443; in [11], -0.0686. For the same molecule, the composite z-score was -0.868 in [12]; -0.222 in [13]; -0.534 in assay [14]; -0.245 in the assay with Lefty1; 0.22 in assay [16]. The composite Z-score in assay [1] is -0.196 (inactive). Moreover, the z-score in assay [15] is -0.384; in assay [17] it was -1.64 (inactive).
